Common to all, as to assay: NCI-60 one-dose screen, 48 h (100 = growth as untreated, 0 = no growth, -100 = all killed)
One assay has as its system NCI-H23 lung. Particulars: 10 µM unless noted.
Another assay relates to NCI-H226 lung. Particulars: 10 µM unless noted.
The subject of a further assay is NCI-H322M lung. To be noted: 10 µM unless noted.
For another assay, the system named is HOP-62 NSCLC. To be noted: 10 µM unless noted.
The subject of another assay is NCI-H460 lung. Particulars: 10 µM unless noted.
A further assay relates to HOP-92 NSCLC. To be noted: 10 µM.
The subject of the next assay is A549/ATCC NSCLC. To be noted: 10 µM unless noted.
In another assay the test system is 786-0 renal. To be noted: 10 µM unless noted.
Another assay relates to COLO 205 colon. Particulars: 10 µM unless noted.
For a further assay, the system named is DU-145 prostate. Particulars: 10 µM unless noted.
In the next assay the test system is K-562 leukemia. Particulars: 10 µM unless noted.
Another assay relates to MALME-3M melanoma. Particulars: 10 µM unless noted.
A further assay concerns MDA-MB-231 breast. Particulars: 10 µM unless noted.
In another assay the test system is RXF 393 renal. To be noted: 10 µM unless noted.
For a further assay, the system named is SF-268 CNS. Particulars: 10 µM unless noted.
The subject of a further assay is SF-295 CNS. Particulars: 10 µM unless noted.
For a further assay, the system named is SF-539 CNS. Particulars: 10 µM unless noted.
For the next assay, the system named is UACC-257 melanoma. To be noted: 10 µM unless noted.
The next assay has as its system M14 melanoma. To be noted: 10 µM unless noted.

SMILES strings stand for the structures. The panel holds about 83,000 compounds, 20% with a hit somewhere; the sample as a whole holds those more often.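 Negative percent growth values reflect cell death: -40 means 40% of the cells present at the start died, and -100 means all died.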 Unmarked numbers belong to inactive results. Activity calls are given as the source filed them. Rule for the calls: active = growth percent below 10; inactive = the rest.

Take `CCc1cccc(NC(=O)CNc2cc(S(=O)(=O)N(C)C)cc(C)c2C)c1`: the growth was 81.4% in the assay with NCI-H23 lung; 77% with NCI-H226 lung; 105% in the assay on NCI-H322M lung; 73.8% in the assay with HOP-62 NSCLC; 102% in the assay on NCI-H460 lung; 72% in the assay on HOP-92 NSCLC. Also, the growth is 85.2% with A549/ATCC NSCLC; 85.2% with 786-0 renal; 111% in the assay with COLO 205 colon; 80.3% in the assay on DU-145 prostate; 85% with K-562 leukemia; 106% with MALME-3M melanoma. For the same compound, the growth with MDA-MB-231 breast was 78%; in the assay on RXF 393 renal it was 37.7%; in the assay with SF-268 CNS it was 75%; in the assay with SF-295 CNS, 91.6%; in the assay with SF-539 CNS, 90.7%; in the assay on UACC-257 melanoma, 101%. Also, the growth in the assay with M14 melanoma is 100%.

Take `O=C1[C@H]2Cc3c([nH]c4ccccc34)[C@@H](c3ccc(Br)cc3)N2C(=O)CN1C1CCN(CC2CCCCC2)CC1`: the growth was -81.3% (active) in the assay on NCI-H23 lung; -3.54% (active) in the assay with NCI-H226 lung; 16.2% in the assay on NCI-H322M lung; 10.8% in the assay on HOP-62 NSCLC; -85.7% (active) with NCI-H460 lung; -59.4% (active) in the assay on HOP-92 NSCLC. The growth was -94.6% (active) with 786-0 renal; -90.6% (active) in the assay on COLO 205 colon; -49.7% (active) in the assay with DU-145 prostate; -63.7% (active) with K-562 leukemia; -82.3% (active) with MALME-3M melanoma; -94.8% (active) with MDA-MB-231 breast. Also, the growth in the assay on RXF 393 renal was -96% (active); with SF-268 CNS it was 22.2%; with SF-295 CNS, -61.5% (active); in the assay with SF-539 CNS, -89.3% (active); in the assay with UACC-257 melanoma, -60.2% (active); in the assay on M14 melanoma it was -77.2% (active).

As to `COc1ccc(/C(N)=N/C(N)=N/c2nc3ccccc3s2)cc1`, the growth is 67.8% with NCI-H23 lung; 77.8% with NCI-H226 lung; 98.4% in the assay with NCI-H322M lung; 24.5% in the assay on HOP-62 NSCLC; 82.5% with NCI-H460 lung; 85.5% with HOP-92 NSCLC. Besides, the growth in the assay on 786-0 renal was 79%; with COLO 205 colon it was 103%; in the assay on DU-145 prostate, 81%; in the assay with K-562 leukemia, 32.9%; with MALME-3M melanoma it was 94.4%; in the assay on MDA-MB-231 breast, 76%. Moreover, the growth was 65.7% in the assay on RXF 393 renal; 78.9% in the assay on SF-268 CNS; 52% in the assay with SF-295 CNS; 90.5% in the assay on SF-539 CNS; 98.5% in the assay on UACC-257 melanoma; 81.4% with M14 melanoma.

`CC(=O)Nc1cccc(Nc2nc(N[C@@H](C)c3ccccc3)c3ccccc3n2)c1`: the growth with NCI-H23 lung is 20.6%; with NCI-H226 lung, 6.42% (active); in the assay with NCI-H322M lung, 53.7%; in the assay with HOP-62 NSCLC, 33.9%; with NCI-H460 lung, 2.67% (active); with HOP-92 NSCLC, 13.1%. Also, the growth with A549/ATCC NSCLC is 19.9%; in the assay with 786-0 renal it was 3.67% (active); in the assay with COLO 205 colon, -12.3% (active); with DU-145 prostate it was 11.4%; in the assay with K-562 leukemia it was -19% (active); in the assay on MALME-3M melanoma, 47%. The growth in the assay with MDA-MB-231 breast was -22.1% (active); with RXF 393 renal, -48.3% (active); in the assay with SF-268 CNS, 27.3%; in the assay with SF-295 CNS, 8.33% (active); in the assay on SF-539 CNS, -44% (active); in the assay with UACC-257 melanoma, 55.3%. The growth in the assay on M14 melanoma was -10.7% (active).

Turning to `COc1ccc(/C=C(/C)c2ccc3ccc(OC)cc3[o+]2)c(O)c1`, the growth in the assay on NCI-H23 lung is 53.2%; in the assay on NCI-H226 lung, 70.9%; in the assay on NCI-H322M lung, 94.7%; in the assay with HOP-62 NSCLC it was 92.1%; in the assay with NCI-H460 lung it was 81.5%; in the assay on HOP-92 NSCLC it was 66.7%. For the same compound, the growth in the assay with A549/ATCC NSCLC is 102%; in the assay with 786-0 renal it was 88.9%; in the assay on COLO 205 colon, 115%; in the assay on DU-145 prostate, 86.1%; with K-562 leukemia, 31.9%; in the assay on MALME-3M melanoma, 85.2%. For the same compound, the growth in the assay with MDA-MB-231 breast is 72.7%; in the assay with SF-268 CNS, 88.1%; in the assay with SF-295 CNS, 94.2%; in the assay with SF-539 CNS, 96.1%; in the assay on UACC-257 melanoma, 89.7%.

For `COc1ccc(C2c3sc4c(C)cccc4c3Oc3nc(CC(=O)Nc4ccccc4)[nH]c(=O)c32)cc1` (stereo not given), the growth was 62.2% in the assay on NCI-H23 lung; 65.8% with NCI-H226 lung; 95.4% with NCI-H322M lung; 60.5% in the assay on HOP-62 NSCLC; 87.1% in the assay with NCI-H460 lung; 59.1% with HOP-92 NSCLC. For the same compound, the growth in the assay on A549/ATCC NSCLC is 93.7%; in the assay with 786-0 renal it was 95.3%; in the assay with COLO 205 colon, 106%; with DU-145 prostate, 83.7%; in the assay with K-562 leukemia it was 52.1%; with MALME-3M melanoma, 98%. In addition, the growth is 69.8% in the assay on MDA-MB-231 breast; 8.26% (active) in the assay on RXF 393 renal; 77.4% with SF-268 CNS; 83.1% in the assay with SF-295 CNS; 86.9% in the assay with SF-539 CNS; 94.9% in the assay with UACC-257 melanoma. In addition, the growth in the assay on M14 melanoma is 89%.

Turning to `CS(=O)(=O)Nc1cc(-c2ccc3ncc(C#N)c(NCc4ccccc4)c3c2)cnc1Cl`, the growth in the assay with NCI-H23 lung is 0.346% (active); with NCI-H226 lung, -9.59% (active); in the assay on NCI-H322M lung it was 16.5%; in the assay with HOP-62 NSCLC, 2.7% (active); with NCI-H460 lung, 3.01% (active); with HOP-92 NSCLC, -16.8% (active). Also, the growth was 7.72% (active) with A549/ATCC NSCLC; 0.0627% (active) with 786-0 renal; 6.54% (active) in the assay with COLO 205 colon; 8.12% (active) with DU-145 prostate; 9.74% (active) in the assay on K-562 leukemia; -38.7% (active) in the assay on MALME-3M melanoma. The growth is -51.8% (active) in the assay on MDA-MB-231 breast; -46.6% (active) in the assay with RXF 393 renal; -4.76% (active) in the assay on SF-268 CNS; -32.3% (active) in the assay on SF-295 CNS; -42.6% (active) with SF-539 CNS; 1.36% (active) with UACC-257 melanoma. In the assay with M14 melanoma, the growth is -9.52% (active).

Regarding `CN1CCN(c2ccc(/C=N/Nc3nc4ccccc4c(=O)n3-c3ccccc3)cc2)CC1`, the growth in the assay with NCI-H23 lung is 103%; in the assay on NCI-H226 lung it was 101%; in the assay on NCI-H322M lung, 103%; in the assay on HOP-62 NSCLC, 96.2%; in the assay on NCI-H460 lung, 109%; in the assay on HOP-92 NSCLC it was 102%. The growth in the assay on 786-0 renal was 91.6%; in the assay with COLO 205 colon, 103%; in the assay with DU-145 prostate it was 109%; in the assay with K-562 leukemia, 103%; in the assay on MALME-3M melanoma it was 102%; in the assay with MDA-MB-231 breast it was 105%. The growth is 90.7% in the assay on SF-268 CNS, 101% in the assay on SF-295 CNS, 101% in the assay with SF-539 CNS and 114% in the assay with UACC-257 melanoma.
